Assay results published in PubChem BioAssay (Tox21).
Records with an inconclusive call do not appear. A call without a number means that no potency is given here. Calls of active or inactive are those of the source. The call rests on the fitted dose curve; in most records, active means well fitted cell-killing curve with a large enough effect in the repeat runs; inconclusive means weak or mixed curves; inactive means flat fitted curve, though single readings scatter.

Assay: qHTS assay to identify small molecule antagonists of the estrogen receptor beta (ER-beta) signaling pathway - cell viability counter screen (AID 1259382); further: nearly all actives have a fitted effect of over 55% in size
Details: ER-beta-UAS-bla HEK293T viability, CellTiter-Glo luminescence, 16 h; series mostly up to 92.4 µM
Description: U.S. Tox21 Program National Center for Advancing Translational Sciences [NCATS] NIH Chemical Genomics Center [NCGC] U.S. Environmental Protection Agency [EPA] National Institutes of Environmental Health Sciences [NIEHS] National Toxicology Program [NTP] U.S. Food and Drug Administration [FDA] Tox21 Assay Overview: Estrogen receptor (ER), a nuclear hormone receptor, plays an important role in development, metabolic homeostasis and reproduction. Two subtypes of ER, ER-alpha and ER-beta, have similar expression patterns with some uniqueness in both types. Endocrine disrupting chemicals (EDCs) and their interactions with steroid hormone receptors like ER causes disruption of normal endocrine function. To identify the compounds that inhibit ER signaling, an ER-beta-UAS-bla GripTite cell line (Life Technologies, Madison, WI, USA) containing a beta-lactamase reporter gene under the control of an UAS response element was used to screen Tox21 10K compound library. The cytotoxicity of the Tox21 compound library against the ER-beta-bla cell line was tested in parallel by measuring the cell viability using CellTiter-Glo assay in the same wells.
Tox21 Assay Protocol Summary: ER-beta-UAS-bla HEK293T cells were dispensed at 2,000 cells/4 uL of assay medium containing 2% charcoal stripped FBS per well into black wall/clear-bottom 1536-well plates using a Multidrop Combi (ThermoFisher Scientific, Waltham, MA) dispenser. After the assay plates were incubated at a 37C and 5% CO2 for 6 hr, 23 nL of compounds dissolved in DMSO, positive controls or DMSO only was transferred to the assay plate by a Pintool station (Kalypsys, San Diego, CA), followed by addition of 1 uL (1nM as final concentration) of 17-beta-estradiol (E2) in assay medium using a Flying Reagent Dispenser (FRD, Aurora Discovery, San Diego, CA). The plates were incubated at 37C and 5% CO2 for 16 hr. Then 1 uL of LiveBLAzer B/G FRET substrate was added using a Flying Reagent Dispenser, the plates were incubated at room temperature for 2 hours, and fluorescence intensity was measured by an Envision plate reader (PerkinElmer, Shelton, CT). For cell viability readout that measures cytotoxicity, 4 uL/well of CellTiter-Glo reagent was added into the assay plates using a FRD. After 30 min incubation at room temperature, the luminescence intensity in the plates was measured using a ViewLux (PerkinElmer) plate reader.

Compound | Potency
ClCCOCOCCCl | inactive
O=C(O)c1ccc2[nH]cc(CCCCN3CC=C(c4ccccc4)CC3)c2c1 | inactive
OC(c1ccccc1)(c1ccccc1)C1CCNCC1 | inactive
O=P(O)(Oc1ccccc1)Oc1ccccc1 | inactive
CCc1cc2c(s1)-n1c(C)nnc1CN=C2c1ccccc1Cl | inactive
O=C(O)C(Br)CBr (stereo not given) | inactive
CC(C)[N+](=O)[O-] | inactive
C[N+](C)=CCl | inactive
C[N+](=O)[O-] | inactive
CC(=O)CCc1ccc2c(c1)OCO2 | inactive
C=CC1CC=CCC1 (stereo not given) | inactive
Fc1cc(Br)ccc1CBr | inactive
COP(=S)(OC)Oc1c(Cl)cc(C)cc1Cl | inactive
CCC1(c2ccccc2)C(=O)N=C(O)NC1=O (stereo not given) | inactive
NC(=O)c1cc([N+](=O)[O-])cc([N+](=O)[O-])c1 | inactive
COC(C)(C)C | inactive
COc1cc(C[C@@H](C)N)c(OC)cc1C | inactive
COc1ccc(C(=O)N2CCCC2=O)cc1 | inactive
CCC(=O)c1ccccc1 | inactive
Cc1cnc[nH]1 | inactive

Compound | Potency
C[C@]12CC[C@H]3[C@@H](CCC4=CC(=O)CC[C@@]43C)[C@@H]1CC[C@@H]2C(=O)O | inactive
COc1cc(OC)nc(Sc2cccc(Cl)c2C(=O)O)n1 | inactive
N#CCNCC#N | inactive
CCC1(c2ccccc2)C(=O)NC(=O)NC1=O | inactive
CCN(CC)C(=O)[C@@H]1C=C2c3cccc4[nH]cc(c34)C[C@H]2N(C)C1 | inactive
ClC(Cl)(Cl)C(Cl)(Cl)Cl | inactive
CC1(C)COP(Oc2ccccc2)OC1 | inactive
CCOP(=O)(OCC)OP(=O)(OCC)OCC | inactive
CCNc1nc(NC(C)C)nc(OC)n1 | inactive
Cc1cccc(C#N)c1 | inactive
c1cc[c]([Hg][c]2ccccc2)cc1 | inactive
C=C(C)CN(CC)c1c([N+](=O)[O-])cc(C(F)(F)F)cc1[N+](=O)[O-] | inactive
O=C(Nc1ccccc1)N(Cc1ccc(Cl)cc1)C1CCCC1 | inactive
CNC(=O)Oc1c(C(C)(C)C)cc(C)cc1C(C)(C)C | inactive
CC(N)=S | inactive
N#Cc1c(Cl)cccc1Cl | inactive
CCC/C(=N\OCC)C1=C(O)CC(CC(C)SCC)CC1=O (stereo not given) | inactive
O=[N+]([O-])c1cccc2cccnc12 | inactive
Nc1c(Br)cc([N+](=O)[O-])cc1[N+](=O)[O-] | inactive
[O]=[Cd] | inactive
